Among the data in PubChem BioAssay (NCI) are growth inhibition values, retold here.

This is part of a sample that, as a whole, favours compounds with a hit. Of some 79,000 tested, about 15% had one in any assay. Values without a mark were called inactive. The source made the active and inactive calls. Rule as the data show it: active = growth inhibition above about 70%; inactive = the rest.

The nature of the assay: NCI Yeast Anticancer Drug Screen. Data for the sgs1 strain (AID 173).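 Also: 0% = growth of vehicle-only control cultures.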 The conditions noted are these: S. cerevisiae sgs1 mutant, hits give high values. How it is done:
Growth inhibition of yeast strains with defined genetic alterations is measured as a screen for potential anti-cancer activity. Selected strains with alterations in DNA damage repair or cell cycle control were exposed to compounds and growth inhibition was measured relative to vehicle treated controls. The strain used in this assay is sgs1

Consider `BrC1C2CCC3OC3C12` (stereo not given), for which the growth inhibition (at 1.2 µM) is -1%; the growth inhibition (at 3.7 µM) is 11%; the growth inhibition (at 11.0 µM) is 98% (active); the growth inhibition (at 33.0 µM) was 99% (active); the growth inhibition (at 100.0 µM) is 99% (active).
Take `CN(C)N=Nc1ccc(N(C)C)cc1`: the growth inhibition (at 1.2 µM) is 0%; the growth inhibition (at 3.7 µM) was 4%; the growth inhibition (at 11.0 µM) was 6%; the growth inhibition (at 33.0 µM) was 15%; the growth inhibition (at 100.0 µM) was 28%.
In the case of `Cc1ccc(S(=O)(=O)N/N=C/C(Br)=C(/Br)C(=O)O)cc1`, the growth inhibition was 28% (at 1.2 µM); 38% (at 3.7 µM); 56% (at 11.0 µM); 95% (active) (at 33.0 µM); 77% (active) (at 100.0 µM).
For the molecule `Cc1cc2nc3ccccc3n2c2ccccc12`, the growth inhibition is -43% (at 1.2 µM); -35% (at 3.7 µM); -40% (at 11.0 µM); -29% (at 33.0 µM); -13% (at 100.0 µM).
The corresponding values for `Cc1ccccc1NC(=O)c1c(C)oc2c1C(=O)c1ccccc1C2=O` are -15%, -15%, -2%, 24% and 83% (active).
The corresponding values for `COc1c2c(c3c(c1CCC(=O)O)OC(C)(C)C=C3)OC(C)(C)C=C2` are 0%, 4%, 20%, 59% and 98% (active).
As for `C=CCNC1=C2C[C@@H](C)C[C@H](OC)[C@H](O)[C@@H](C)/C=C(\C)[C@H](OC(N)=O)[C@@H](OC)/C=C\C=C(/C)C(=O)NC(=CC1=O)C2=O`, the growth inhibition is, setting by setting: (at 1.2 µM) -34%; (at 3.7 µM) -10%; (at 11.0 µM) 56%; (at 33.0 µM) 94% (active); (at 100.0 µM) 96% (active).
Regarding `CC1=NN(C(=O)CC(=O)NC(=O)/C=C\c2ccccc2)C(=O)C1N=Nc1ccc([N+](=O)[O-])cc1` (stereo not given), the growth inhibition is 2% (at 1.2 µM); 16% (at 3.7 µM); 61% (at 11.0 µM); 77% (active) (at 33.0 µM); 74% (active) (at 100.0 µM).
